# Key:
# Assay type in all cases: functional
# [1] = biological target: Solute carrier family 2, facilitated glucose transporter member 1 (Homo sapiens) (UniProt P11166); assay: ST_JUDE_LEISH: Cytotoxicity at 2uM final concentration against transgenic Leishmania Mexicana promastigotes LmGLUT1 that are glucose transport deficient and complemented with the human glucose transporter GLUT1. Activity is measured by DNA content using SYBR green in vitro
# [2] = biological target: Hexose transporter 1 (Plasmodium falciparum) (UniProt O97467); assay: ST_JUDE_LEISH: Cytotoxicity at 2uM final concentration against transgenic Leishmania Mexicana promastigotes LmPfHT that are glucose transport deficient and complemented with the Plasmodium falciparum hexose transporter. Activity is measured by DNA content using SYBR green in vitro
# [3] = biological target: Glucose transporter (Leishmania mexicana) (UniProt O61059); assay: ST_JUDE_LEISH: Cytotoxicity at 2uM final concentration against transgenic Leishmania Mexicana promastigotes LmGT2 that are glucose transport deficient and complemented with the L. Mexicana glucose transporter 2. Activity is measured by DNA content using SYBR green in vitro
# Chain of Solute carrier family 2, facilitated glucose transporter member 1 (Homo sapiens) (P11166 whole entry): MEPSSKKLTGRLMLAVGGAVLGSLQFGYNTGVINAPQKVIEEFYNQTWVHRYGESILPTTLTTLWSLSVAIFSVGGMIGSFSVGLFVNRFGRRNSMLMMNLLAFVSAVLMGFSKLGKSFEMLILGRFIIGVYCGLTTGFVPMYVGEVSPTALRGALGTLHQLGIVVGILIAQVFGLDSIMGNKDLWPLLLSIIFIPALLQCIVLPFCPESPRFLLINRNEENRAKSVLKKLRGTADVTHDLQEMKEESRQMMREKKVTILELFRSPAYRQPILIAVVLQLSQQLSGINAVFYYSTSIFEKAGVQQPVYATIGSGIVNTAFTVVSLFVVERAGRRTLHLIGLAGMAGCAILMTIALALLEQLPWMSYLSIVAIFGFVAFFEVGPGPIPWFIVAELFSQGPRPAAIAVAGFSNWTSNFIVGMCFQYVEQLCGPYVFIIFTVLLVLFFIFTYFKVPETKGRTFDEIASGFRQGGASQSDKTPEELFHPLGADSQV
smiles,measurement,setting,value
CC(C)c1cccc(C(NC(=O)[C@H]2Cc3ccccc3CN2C(=O)c2cccc(N3CCOCC3)c2)C2CCCC2)c1 (stereo partly specified),inhibition,[1],1%
same,inhibition,[2],0.21%
same,inhibition,[3],0.64%
Cc1cc(CNCCCCCNCc2ccc(Cl)cc2)ccc1O,inhibition,[1],1.35%
same,inhibition,[2],1.91%
same,inhibition,[3],2.91%
CCOC(=O)c1cc(C(=O)OC)c2ccccn12,inhibition,[1],2.17%
same,inhibition,[2],0.87%
same,inhibition,[3],1.34%
O=C(Nc1ccc(C(=O)N2CCN(CCN3CCN(c4cccc(C(F)(F)F)c4)CC3)CC2)cc1)c1ccc(C(F)(F)F)cc1,inhibition,[1],2.54%
same,inhibition,[2],2.63%
same,inhibition,[3],1.69%
COc1ccccc1N1CCN(c2cccc(F)c2C#N)CC1,inhibition,[1],8.24%
same,inhibition,[2],6.93%
same,inhibition,[3],6.12%
O=S(=O)(NCCN1CCCC1)c1ccc(-c2ccc(CN3Cc4ccccc4C3)cc2)s1,inhibition,[1],-0.63%
same,inhibition,[2],-0.5%
same,inhibition,[3],-2.59%
FC(F)(F)c1cccc(CNCC2CCN(Cc3ccc4c(c3)OCO4)CC2)c1,inhibition,[1],9.53%
same,inhibition,[2],12.1%
same,inhibition,[3],12.3%
COc1ccc2ncc(F)c([C@@H](O)CN3CCC(NCc4cc(C#N)c5c(c4)CCO5)CC3)c2n1,inhibition,[1],3.43%
same,inhibition,[2],3.05%
same,inhibition,[3],0.58%
O=c1cc(NCCCNCc2ccc(Cl)c(Cl)c2)[nH]c2cc(Cl)ccc12,inhibition,[1],2.05%
same,inhibition,[2],3.29%
same,inhibition,[3],2.73%
O=C(Nc1ccc(OC2CCN(CC3CC3)CC2)c(Cl)c1)c1ccc2ncccc2c1,inhibition,[1],8.41%
same,inhibition,[2],9.49%
same,inhibition,[3],7.58%
CCc1nc2c(cnn2CC)c(NC2CCOCC2)c1CNC(=O)c1ccoc1C,inhibition,[1],6.4%
same,inhibition,[2],6.38%
same,inhibition,[3],2.97%
CCCCNCc1ccc(-c2nc(CN(CCCn3ccnc3)C(=O)NC3CC3c3ccccc3)cs2)cc1 (stereo unspecified),inhibition,[1],3.77%
same,inhibition,[2],3.79%
same,inhibition,[3],4.29%
